# Screening data (PubChem BioAssay)
# Pf Dd2 inh: inhibitors of Plasmodium falciparum Dd2 growth. P. falciparum Dd2 growth, SYBR Green, 72 h. Potency, µM (doses to about 28.9 µM), inactives show at the highest dose activity, negative = inhibition, usual class: inhibitors. 4.3% of 120,000 active. AID 1347417; active means well fitted inhibition curve with a large enough effect;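 further: plate controls were DMSO vehicle for no effect and reference drug for full effect; nearly all actives have a fitted effect of over 65% in size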
#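 Infected erythrocytes (Dd2, 0.3% parasitemia, 2.5% hematocrit final) are added to compound in RPMI-1640/Albumax II medium, grown 72 h at 37C in low oxygen, then lysed with saponin/Triton-X containing SYBR Green and read by fluorescence.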
# The depositor's hits bear a star; i = inactive; [ ] = remark or other dose. Only a selection was taken, and hits are over-represented in it overall. Potency means the concentration at half of the fitted maximal effect.
SMILES,Pf Dd2 inh
CCOC(=O)C1CCCN(C(=O)c2cc3c(=O)[nH]c4ccc(C)cc4c3s2)C1 (centres undefined),i
COc1cccc(NC(=O)N(C)CC2CCOCC2)c1,-7.7%
CCc1cnc(N)nc1N(C)CCC(O)c1ccccc1 (centres undefined),i
CCNC(=O)NC[C@H]1C[C@@H]2CCN1C[C@@H]2c1cc(-c2ccccc2)nc(C)n1,-9.0%[44.1 µM]
COc1cc2c(cc1OCc1ccccc1)NC(=O)C21CCN(c2ncccn2)CC1,4.47µM*
COc1cc2c(cc1OC1CCCC1)NC(=O)C21CCN(c2ncccn2)CC1,-6.8%[44.1 µM]
CCC(CC)c1cc([C@H]2CN3CC[C@H]2C[C@@H]3CNS(=O)(=O)c2cccs2)nc(-c2ccncc2)n1,1.12µM*
Cc1nc(-c2ccc(C(F)(F)F)cc2)cc([C@H]2CN3CC[C@H]2C[C@@H]3CNS(C)(=O)=O)n1,i
O=C(C1CC1)N1CCC(OC2CCN(Cc3cccnc3)CC2)CC1,-7.4%
CCC(C(=O)Nc1cc(F)ccc1F)n1nc(C)c2c(C)n(-c3ccc(C)cc3)nc2c1=O (centres undefined),0.5%
COc1ccccc1Oc1ncccc1CNC(=O)c1ccc(CO)o1,0.1%
COc1ccc(OCC(=O)Nc2ccc(Cl)c(-c3nc4ncccc4o3)c2)cc1,7.94µM*
COc1ccc(C(=O)N2CCC3(CC2)N(C)C(=O)CS3(=O)=O)c(C)c1,7.7%
Cn1ccc(NC(=O)c2ccc3c(c2)NC(C)(COc2ccccc2)CO3)n1 (centres undefined),i
COc1ccc(NC(=O)C2=NO[C@@H]3CN(c4cccnc4)C[C@H]23)cc1,-2.1%[44.1 µM]
Cc1ccc(-n2nc(C)c3c(C)c(CCC(=O)NCc4ccccc4Cl)c(C)nc32)cc1,5.62µM*
COC(=O)c1ccccc1NC(=O)N1CCC[C@@H](O)[C@H](NC(=O)c2ccc(OCc3c(C)noc3C)cc2)C1,i
CC(=O)NC[C@H]1C[C@@H]2CCN1C[C@@H]2c1cc(-c2ccc(F)cc2)nc(C)n1,i
Cc1ccc(-n2nc(C)c3c(C)c(CCC(=O)NCc4cccc(Cl)c4)c(C)nc32)cc1C,-6.4%
COc1cc(NC(=O)C2CCN(S(=O)(=O)c3c(C)noc3/C=C/c3cccs3)CC2)cc(OC)c1,11.2µM*
Cn1ncc(N2CCC(NC(=O)c3ccsc3)CC2)cc1=O,-17.3%
NCc1ccc(-c2ccc(F)cc2)cc1,10µM*
Cn1ccnc1CN1CCCC(c2ccc(C(=O)O)cc2)C1 (centres undefined),-2.9%
CC(C)COc1ccc(C(=O)N2CCN(CCc3ccncc3)CC2)cc1,24.1%
COc1ccc(C(=O)N2CCc3ccc(C(=O)NC(C)C)cc32)cc1,-9.7%
SMILES,Pf Dd2 inh
CC(=O)N1Cc2ccccc2CC2(CCCN(CC3CCOCC3)C2)C1 (centres undefined),-5.4%
COC(=O)[C@]1(CC(C)C)N[C@H](c2cc(C(C)C)no2)[C@@H]2C(=O)N(C)C(=O)[C@@H]21,6.1%
CCN1C(=O)COC[C@@H]1[C@H](O)c1ccc(NC(=O)COC)cc1,14.1%[44.1 µM]
CCOc1ccc(CN2CCc3nc(N4CCN(c5ccccn5)CC4)ncc3C2)cc1OC,-28.3%
CCOc1ccc(-c2cccc(NS(=O)(=O)c3ccc(C)s3)c2)nn1,-10.2%
CCS(=O)(=O)N1CCC2(CC1)CN(Cc1ccc(OC)cc1)C2=O,8.8%
COc1ccc(-c2cnc3[nH]cc(CC(=O)Nc4ccc(OC)nc4)c3c2)cc1,11.2µM*
COc1cccc(CNC(=O)C2CCN(S(=O)(=O)c3c(C)noc3/C=C/c3cccs3)CC2)c1,6.31µM*
Cc1cc(C(=O)N2CCC3(CC2)CC(N2CCN(CC(C)C)CC2)CCO3)nn1C (centres undefined),-8.7%
CCCCS(=O)(=O)c1nc(-c2ccc(Br)cc2)cc(-c2ccccc2)c1C#N,5.01µM*
Cn1ccnc1CN1CCOC[C@H](Oc2ccccc2)C1,-26.2%[44.1 µM]
Cc1ccc(CCNC(=O)C(C)n2nc(C)c3c(C)n(-c4ccc(C)cc4)nc3c2=O)cc1 (centres undefined),i
COc1ccc(CC(=O)Nc2ccc(=O)n3c2[C@@H]2C[C@@H](CN(S(=O)(=O)c4ccccc4)C2)C3)cc1,-16.4%
O=C(c1cc(F)ccc1F)N1CCCC(n2cc(-c3nc(-c4ccccc4)no3)nn2)C1 (centres undefined),45.8%
NC(=O)c1ccc(-c2cccc3c2CCNC3)s1,-4.7%
Cc1ccc(S(=O)(=O)N2CCC(n3cnnc3C(C)C)CC2)cc1F,i
O=C1Nc2ccccc2C12CCN(Cc1ccc(C(F)(F)F)cc1)CC2,12.6µM*
O=c1[nH]c(C2CCCN([S+](=O)([O-])c3cccc(C(F)(F)F)c3)C2)nn1-c1cccc(Cl)c1 (centres undefined),i
Cc1noc(C)c1[S+](=O)([O-])N1CCC2(CC1)C(=NC1CCCCC1)NC(=O)N2c1cccnc1,19.0%
COc1cc2c(cc1Oc1ccccc1)NC(=O)C21CCN(CCC(C)C)CC1,6.31µM*
Cc1nc2c(c(C)nn2-c2ccccc2)c(C)c1CCC(=O)NCCc1ccccc1,-23.1%
O[C@@H]1CN(CC2CCNCC2)CC[C@H]1c1ccc2ccccc2c1,11.2µM*
COc1ccccc1N1CCN(C2CCCN(C3CCN(Cc4ccccc4)CC3)C2)CC1 (centres undefined),12.6µM*
N#Cc1ccc(C(=O)NC2CCN(c3cc(-c4cccs4)[nH]n3)C2)cc1 (centres undefined),-12.2%
CN1C(=O)C(CC(=O)N(C)C2CCNCC2)(Cc2ccccc2)c2ccccc21 (centres undefined),-21.6%
SMILES,Pf Dd2 inh
CC1=NOC(C(=O)N2CCOc3c(O)cc(-c4nc(C)cnc4C)cc3C2)C1 (centres undefined),-13.5%
CCOc1ccc(C(=O)N[C@@H]2CN(c3ncccn3)C[C@H]2CO)cc1,-5.7%
COc1ccccc1C(=O)NC1CCCc2c1[nH]c1ccccc21 (centres undefined),-22.4%
COc1ccc(CCNC(=O)CCn2c(=O)c3ccccc3n(CC(=O)Nc3cc(Cl)ccc3C)c2=O)cc1OC,i
CN1CC(=O)N(c2ccccc2)Cc2c(NC3CCC3)ncnc21,-3.2%[44.1 µM]
COC(=O)[C@H](NC(=O)[C@@H]1C[C@H](NC(=O)Nc2cccc(SC)c2)CN1C(=O)C=C(C)C)C(C)C,4.6%
O=C(NC1CC1)c1cnn2ncccc12,8.1%[44.1 µM]
CC1CCCN(C(=O)c2cc3ccc4cccnc4c3[nH]2)C1 (centres undefined),-13.1%
O=c1c2cc(-c3ccccc3)nn2ccn1CC(O)c1ccccc1 (centres undefined),i
O=C([C@@H]1C[C@H](Oc2cccnc2)CN1C(=O)Cc1ccccc1)N1CCCC1,i
CNC(=O)c1ccc(CNc2nc(CCN)nc3sc(C)c(C)c23)o1,10µM*
Cc1ccc(-c2nc(-c3nnn4c3COC(c3ccccc3Cl)C4)no2)cc1 (centres undefined),-8.7%
CC1(COCC2CC2)COc2ccc(C(=O)Nc3ccccc3)cc2N1 (centres undefined),-2.2%[44.1 µM]
COCCN1CCC(C(=O)N2Cc3cnc(CC(C)C)nc3C2)CC1,-17.5%
Cn1c(=O)c2cc(C(=O)NCCCN3CCN(c4ccccc4F)CC3)sc2c2ccccc21,53.6%[5.79 µM]
CCOc1ccc(C2c3[nH]c4ccccc4c3CCN2C(=O)CCC2CCCC2)cc1 (centres undefined),-10.4%
COCCN(CCOC)CC[C@@H]1CC[C@H](O)[C@@H](C(=O)N2CCOCC2)O1,3.6%[44.1 µM]
COc1ccc([S+](=O)([O-])N2CC3(CCN(CC(=O)O)CC3)c3cc(OC)c(OCC4CCCC4)cc32)cc1,i
O=C(Nc1ccccc1)N1CC(Oc2ccc(-c3noc(-c4ccncc4)n3)cc2)C1,-17.9%
